Results from ChEMBL document CHEMBL1961873, “Compounds: GSK PKIS; Assays: Nanosyn kinase panel” (2012).

Tests used:
[1] = target: Death-associated protein kinase 1 (Homo sapiens) (UniProt P53355); conditions: at 1 µM;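 also: each value is a mean inhibition figure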
[2] = target: T1, Serine/threonine-protein kinase DCLK2 (Homo sapiens) (UniProt Q8N568); conditions: at 0.1 µM
T1 sequence (whole entry): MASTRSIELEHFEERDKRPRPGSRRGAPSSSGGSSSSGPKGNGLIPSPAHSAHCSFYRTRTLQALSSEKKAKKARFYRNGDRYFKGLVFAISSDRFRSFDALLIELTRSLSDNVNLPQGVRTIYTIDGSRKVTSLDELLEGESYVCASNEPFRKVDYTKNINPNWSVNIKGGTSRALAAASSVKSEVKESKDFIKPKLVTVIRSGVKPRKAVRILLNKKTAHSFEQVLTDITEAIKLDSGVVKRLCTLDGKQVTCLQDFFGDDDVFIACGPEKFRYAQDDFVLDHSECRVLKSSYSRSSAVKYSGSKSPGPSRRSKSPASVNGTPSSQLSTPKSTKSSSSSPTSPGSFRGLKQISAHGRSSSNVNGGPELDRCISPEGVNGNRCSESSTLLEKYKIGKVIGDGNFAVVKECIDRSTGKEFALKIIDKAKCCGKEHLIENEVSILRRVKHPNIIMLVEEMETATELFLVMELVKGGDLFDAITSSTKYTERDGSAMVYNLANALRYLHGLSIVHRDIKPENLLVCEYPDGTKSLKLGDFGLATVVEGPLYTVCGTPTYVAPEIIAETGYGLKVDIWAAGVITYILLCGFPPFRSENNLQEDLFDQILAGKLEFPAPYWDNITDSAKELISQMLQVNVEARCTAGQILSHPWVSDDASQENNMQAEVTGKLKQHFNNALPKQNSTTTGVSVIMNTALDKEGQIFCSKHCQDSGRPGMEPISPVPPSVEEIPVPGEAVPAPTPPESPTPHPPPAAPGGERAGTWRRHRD

[3] = target: T1, Serine/threonine-protein kinase DCLK2 (Homo sapiens); conditions: at 1 µM
[4] = target: MAP kinase-activated protein kinase 2 (Homo sapiens) (UniProt P49137); conditions: at 0.1 µM
[5] = target: MAP kinase-activated protein kinase 2 (Homo sapiens) (UniProt P49137); conditions: at 1 µM
[6] = target: MAP kinase-activated protein kinase 3 (Homo sapiens) (UniProt Q16644); conditions: at 0.1 µM
[7] = target: MAP kinase-activated protein kinase 3 (Homo sapiens) (UniProt Q16644); conditions: at 1 µM
[8] = target: Serine/threonine-protein kinase MARK1 (Homo sapiens) (UniProt Q9P0L2); conditions: at 0.1 µM
[9] = target: Serine/threonine-protein kinase MARK1 (Homo sapiens) (UniProt Q9P0L2); conditions: at 1 µM
[10] = target: MAP/microtubule affinity-regulating kinase 3 (Homo sapiens) (UniProt P27448); conditions: at 0.1 µM
[11] = target: MAP/microtubule affinity-regulating kinase 3 (Homo sapiens) (UniProt P27448); conditions: at 1 µM
[12] = target: T2, MAP/microtubule affinity-regulating kinase 4 (Homo sapiens) (UniProt Q96L34); conditions: at 0.1 µM
T2 sequence (whole entry): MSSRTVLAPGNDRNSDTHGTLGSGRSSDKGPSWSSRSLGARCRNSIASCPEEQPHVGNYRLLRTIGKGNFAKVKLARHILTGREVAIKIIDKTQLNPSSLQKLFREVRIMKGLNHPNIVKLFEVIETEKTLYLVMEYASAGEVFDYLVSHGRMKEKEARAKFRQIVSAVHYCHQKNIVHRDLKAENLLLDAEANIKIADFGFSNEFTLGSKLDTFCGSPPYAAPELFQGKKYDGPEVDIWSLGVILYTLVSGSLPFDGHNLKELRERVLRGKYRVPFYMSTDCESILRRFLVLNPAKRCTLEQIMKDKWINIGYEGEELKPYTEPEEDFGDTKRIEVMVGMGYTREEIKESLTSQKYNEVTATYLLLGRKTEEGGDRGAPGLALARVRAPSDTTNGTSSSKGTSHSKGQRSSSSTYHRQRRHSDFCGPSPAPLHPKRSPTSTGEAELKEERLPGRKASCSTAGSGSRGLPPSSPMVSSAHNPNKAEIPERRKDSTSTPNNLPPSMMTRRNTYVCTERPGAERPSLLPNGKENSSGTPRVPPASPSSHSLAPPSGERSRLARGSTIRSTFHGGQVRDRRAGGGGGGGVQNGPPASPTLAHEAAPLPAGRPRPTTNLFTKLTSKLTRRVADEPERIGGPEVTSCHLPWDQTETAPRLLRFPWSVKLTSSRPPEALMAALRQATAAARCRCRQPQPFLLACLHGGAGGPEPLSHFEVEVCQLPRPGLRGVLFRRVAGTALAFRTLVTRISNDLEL

[13] = target: T2, MAP/microtubule affinity-regulating kinase 4 (Homo sapiens); conditions: at 1 µM
[14] = target: Maternal embryonic leucine zipper kinase (Homo sapiens) (UniProt Q14680); conditions: at 0.1 µM
[15] = target: Maternal embryonic leucine zipper kinase (Homo sapiens) (UniProt Q14680); conditions: at 1 µM
[16] = target: MAP kinase-interacting serine/threonine-protein kinase 1 (Homo sapiens) (UniProt Q9BUB5); conditions: at 0.1 µM
[17] = target: MAP kinase-interacting serine/threonine-protein kinase 1 (Homo sapiens) (UniProt Q9BUB5); conditions: at 1 µM
[18] = target: MAP kinase-interacting serine/threonine-protein kinase 2 (Homo sapiens) (UniProt Q9HBH9); conditions: at 0.1 µM
[19] = target: MAP kinase-interacting serine/threonine-protein kinase 2 (Homo sapiens) (UniProt Q9HBH9); conditions: at 1 µM
[20] = target: Serine/threonine-protein kinase MARK2 (Homo sapiens) (UniProt Q7KZI7); conditions: at 0.1 µM;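 also: mean percent inhibition of PAR-1Balpha kinase activity, reported from the GSK PKIS screen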
Sequence of Serine/threonine-protein kinase MARK2 (Homo sapiens) (Q7KZI7 whole entry): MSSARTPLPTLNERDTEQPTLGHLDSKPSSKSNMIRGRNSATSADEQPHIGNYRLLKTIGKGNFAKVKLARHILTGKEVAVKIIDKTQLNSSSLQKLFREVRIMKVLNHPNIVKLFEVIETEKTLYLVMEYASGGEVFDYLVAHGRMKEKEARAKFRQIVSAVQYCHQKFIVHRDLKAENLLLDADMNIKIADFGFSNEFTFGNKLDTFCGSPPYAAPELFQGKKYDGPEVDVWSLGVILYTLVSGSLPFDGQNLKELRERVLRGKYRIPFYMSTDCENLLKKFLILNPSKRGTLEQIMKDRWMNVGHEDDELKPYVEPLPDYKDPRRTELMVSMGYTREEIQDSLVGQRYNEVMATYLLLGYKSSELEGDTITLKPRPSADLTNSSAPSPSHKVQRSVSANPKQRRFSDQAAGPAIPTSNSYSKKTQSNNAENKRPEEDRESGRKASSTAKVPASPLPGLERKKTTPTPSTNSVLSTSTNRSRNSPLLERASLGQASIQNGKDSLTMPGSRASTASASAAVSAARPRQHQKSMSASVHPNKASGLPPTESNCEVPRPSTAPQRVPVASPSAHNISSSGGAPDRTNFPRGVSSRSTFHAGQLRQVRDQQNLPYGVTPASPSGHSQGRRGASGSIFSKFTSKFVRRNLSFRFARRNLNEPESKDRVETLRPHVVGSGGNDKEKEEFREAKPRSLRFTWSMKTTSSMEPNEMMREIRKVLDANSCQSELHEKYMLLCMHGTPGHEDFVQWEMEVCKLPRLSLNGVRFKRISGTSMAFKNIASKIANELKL

Sequence of MAP kinase-activated protein kinase 3 (Homo sapiens) (Q16644 whole entry, looked up): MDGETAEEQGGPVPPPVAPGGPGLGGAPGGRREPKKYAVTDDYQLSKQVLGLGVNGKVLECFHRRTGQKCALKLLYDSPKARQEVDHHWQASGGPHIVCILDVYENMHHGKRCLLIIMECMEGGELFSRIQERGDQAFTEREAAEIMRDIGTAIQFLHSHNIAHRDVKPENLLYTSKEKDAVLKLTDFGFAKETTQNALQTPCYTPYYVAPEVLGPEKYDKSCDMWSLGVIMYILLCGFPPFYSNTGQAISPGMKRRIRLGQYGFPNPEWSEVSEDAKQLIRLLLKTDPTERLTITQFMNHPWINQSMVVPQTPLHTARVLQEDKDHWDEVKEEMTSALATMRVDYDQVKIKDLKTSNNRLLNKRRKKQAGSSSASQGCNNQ
Sequence of Death-associated protein kinase 1 (Homo sapiens) (P53355 whole entry, looked up): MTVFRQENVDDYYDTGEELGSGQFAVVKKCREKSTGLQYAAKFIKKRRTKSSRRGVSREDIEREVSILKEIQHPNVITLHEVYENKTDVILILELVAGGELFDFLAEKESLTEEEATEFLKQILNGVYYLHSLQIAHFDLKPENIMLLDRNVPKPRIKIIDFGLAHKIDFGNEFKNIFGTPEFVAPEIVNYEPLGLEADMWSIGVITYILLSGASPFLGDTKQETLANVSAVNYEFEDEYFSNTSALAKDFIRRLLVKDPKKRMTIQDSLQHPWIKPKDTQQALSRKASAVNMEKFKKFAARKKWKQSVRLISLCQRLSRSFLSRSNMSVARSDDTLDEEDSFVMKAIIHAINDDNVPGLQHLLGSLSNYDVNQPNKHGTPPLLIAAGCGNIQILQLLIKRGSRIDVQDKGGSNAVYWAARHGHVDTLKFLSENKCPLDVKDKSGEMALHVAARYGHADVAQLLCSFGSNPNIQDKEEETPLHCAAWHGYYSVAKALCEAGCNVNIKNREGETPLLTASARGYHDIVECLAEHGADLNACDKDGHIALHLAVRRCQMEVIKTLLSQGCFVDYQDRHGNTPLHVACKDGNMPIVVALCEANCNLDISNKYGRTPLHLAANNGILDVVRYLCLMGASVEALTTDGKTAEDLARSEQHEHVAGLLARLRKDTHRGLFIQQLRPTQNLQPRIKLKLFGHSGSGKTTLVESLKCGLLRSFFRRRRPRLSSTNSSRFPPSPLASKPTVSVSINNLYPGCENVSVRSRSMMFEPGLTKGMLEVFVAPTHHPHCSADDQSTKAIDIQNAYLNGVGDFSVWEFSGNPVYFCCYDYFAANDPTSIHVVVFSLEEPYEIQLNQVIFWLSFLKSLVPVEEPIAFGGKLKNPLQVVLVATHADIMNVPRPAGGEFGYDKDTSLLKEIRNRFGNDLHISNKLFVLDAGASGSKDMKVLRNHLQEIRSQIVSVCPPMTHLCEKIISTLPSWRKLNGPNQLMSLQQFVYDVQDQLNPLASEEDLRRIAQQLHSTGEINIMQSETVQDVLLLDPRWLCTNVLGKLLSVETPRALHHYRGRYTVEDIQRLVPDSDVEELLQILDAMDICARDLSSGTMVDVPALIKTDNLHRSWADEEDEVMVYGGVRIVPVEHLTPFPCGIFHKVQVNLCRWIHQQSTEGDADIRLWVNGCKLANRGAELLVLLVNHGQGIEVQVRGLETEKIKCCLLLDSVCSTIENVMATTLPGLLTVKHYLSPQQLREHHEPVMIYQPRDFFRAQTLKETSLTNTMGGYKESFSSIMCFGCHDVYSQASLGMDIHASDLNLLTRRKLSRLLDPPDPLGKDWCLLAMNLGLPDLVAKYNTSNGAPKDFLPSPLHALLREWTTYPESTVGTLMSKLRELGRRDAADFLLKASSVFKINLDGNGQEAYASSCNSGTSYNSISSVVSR
Sequence of MAP kinase-interacting serine/threonine-protein kinase 2 (Homo sapiens) (Q9HBH9 whole entry, looked up): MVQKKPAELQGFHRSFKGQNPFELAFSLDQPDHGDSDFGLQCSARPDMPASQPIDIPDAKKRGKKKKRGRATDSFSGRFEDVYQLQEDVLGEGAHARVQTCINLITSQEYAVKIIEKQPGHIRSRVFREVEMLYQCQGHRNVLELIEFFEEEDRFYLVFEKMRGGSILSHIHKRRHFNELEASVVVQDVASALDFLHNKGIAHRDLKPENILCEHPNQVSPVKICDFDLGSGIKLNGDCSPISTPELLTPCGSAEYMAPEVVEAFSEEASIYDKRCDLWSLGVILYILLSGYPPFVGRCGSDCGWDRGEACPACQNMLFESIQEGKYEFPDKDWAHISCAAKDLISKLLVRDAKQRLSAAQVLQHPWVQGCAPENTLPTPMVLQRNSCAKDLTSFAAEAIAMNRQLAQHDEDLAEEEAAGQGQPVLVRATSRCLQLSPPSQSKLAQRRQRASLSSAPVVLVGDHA
Sequence of MAP kinase-interacting serine/threonine-protein kinase 1 (Homo sapiens) (Q9BUB5 whole entry, looked up): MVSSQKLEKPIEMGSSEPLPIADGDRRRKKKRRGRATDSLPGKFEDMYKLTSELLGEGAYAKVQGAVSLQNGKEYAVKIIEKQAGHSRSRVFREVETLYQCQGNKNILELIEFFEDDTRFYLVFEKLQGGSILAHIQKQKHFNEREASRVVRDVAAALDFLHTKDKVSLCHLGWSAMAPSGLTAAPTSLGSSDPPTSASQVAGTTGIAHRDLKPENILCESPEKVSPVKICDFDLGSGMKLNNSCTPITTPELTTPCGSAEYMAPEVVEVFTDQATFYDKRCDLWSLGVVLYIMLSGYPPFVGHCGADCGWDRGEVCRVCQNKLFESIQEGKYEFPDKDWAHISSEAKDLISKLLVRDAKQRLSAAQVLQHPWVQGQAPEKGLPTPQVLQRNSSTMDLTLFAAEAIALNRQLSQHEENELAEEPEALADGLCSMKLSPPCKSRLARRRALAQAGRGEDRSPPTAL
Sequence of MAP/microtubule affinity-regulating kinase 3 (Homo sapiens) (P27448 whole entry, looked up): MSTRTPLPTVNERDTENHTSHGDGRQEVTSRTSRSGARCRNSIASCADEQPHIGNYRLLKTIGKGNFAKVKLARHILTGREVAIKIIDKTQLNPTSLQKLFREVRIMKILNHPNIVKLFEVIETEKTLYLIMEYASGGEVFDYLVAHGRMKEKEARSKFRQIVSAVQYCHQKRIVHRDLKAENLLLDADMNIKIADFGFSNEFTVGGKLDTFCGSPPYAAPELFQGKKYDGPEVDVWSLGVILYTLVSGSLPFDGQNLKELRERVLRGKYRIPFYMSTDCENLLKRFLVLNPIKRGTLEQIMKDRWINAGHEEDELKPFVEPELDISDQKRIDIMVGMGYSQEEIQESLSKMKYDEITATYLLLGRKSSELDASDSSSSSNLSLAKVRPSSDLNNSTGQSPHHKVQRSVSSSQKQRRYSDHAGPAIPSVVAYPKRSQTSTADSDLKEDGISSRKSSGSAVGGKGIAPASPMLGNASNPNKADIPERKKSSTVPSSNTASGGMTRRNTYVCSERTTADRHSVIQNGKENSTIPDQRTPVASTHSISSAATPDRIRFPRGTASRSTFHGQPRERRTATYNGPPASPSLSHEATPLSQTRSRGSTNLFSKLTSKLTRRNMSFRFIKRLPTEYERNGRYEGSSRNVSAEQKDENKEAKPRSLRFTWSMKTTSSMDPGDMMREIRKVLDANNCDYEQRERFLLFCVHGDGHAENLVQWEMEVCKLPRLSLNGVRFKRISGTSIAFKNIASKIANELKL
Sequence of Serine/threonine-protein kinase MARK1 (Homo sapiens) (Q9P0L2 whole entry, looked up): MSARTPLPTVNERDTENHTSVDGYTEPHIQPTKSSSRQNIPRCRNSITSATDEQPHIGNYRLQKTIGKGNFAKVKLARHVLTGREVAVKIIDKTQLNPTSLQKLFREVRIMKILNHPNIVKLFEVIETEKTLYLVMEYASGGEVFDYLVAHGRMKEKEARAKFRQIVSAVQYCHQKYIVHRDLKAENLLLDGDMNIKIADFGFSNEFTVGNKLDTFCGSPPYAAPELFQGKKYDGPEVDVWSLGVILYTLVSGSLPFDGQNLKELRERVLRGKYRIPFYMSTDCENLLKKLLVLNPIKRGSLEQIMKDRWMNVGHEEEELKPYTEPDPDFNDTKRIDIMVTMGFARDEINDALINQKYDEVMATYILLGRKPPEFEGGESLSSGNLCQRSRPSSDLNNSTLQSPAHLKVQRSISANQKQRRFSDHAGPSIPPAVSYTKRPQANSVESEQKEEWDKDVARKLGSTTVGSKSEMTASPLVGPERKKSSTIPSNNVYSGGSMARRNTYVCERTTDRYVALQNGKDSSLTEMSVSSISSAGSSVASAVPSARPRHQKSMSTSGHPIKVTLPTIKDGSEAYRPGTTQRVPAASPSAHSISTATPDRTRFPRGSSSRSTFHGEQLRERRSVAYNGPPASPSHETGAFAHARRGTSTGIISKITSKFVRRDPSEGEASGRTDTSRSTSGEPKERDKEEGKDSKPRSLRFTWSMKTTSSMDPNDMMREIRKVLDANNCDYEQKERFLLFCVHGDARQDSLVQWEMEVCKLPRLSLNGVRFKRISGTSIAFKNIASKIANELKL

Row | Structure (SMILES) | inhibition [1] [%] | inhibition [2] [%] | inhibition [3] [%] | inhibition [4] [%] | inhibition [5] [%] | inhibition [6] [%] | inhibition [7] [%] | inhibition [8] [%] | inhibition [9] [%] | inhibition [10] [%] | inhibition [11] [%] | inhibition [12] [%] | inhibition [13] [%] | inhibition [14] [%] | inhibition [15] [%] | inhibition [16] [%] | inhibition [17] [%] | inhibition [18] [%] | inhibition [19] [%] | inhibition [20] [%]
1 | CNC(=O)c1cccc(C#Cc2cncnc2Nc2ccc(OCc3cccc(F)c3)c(Cl)c2)c1 | -1.89 | -9.58 | -6.14 | 1.01 | 0.58 | 1.88 | 1.66 | -0.72 | 1.6 | 1.07 | 23.2 | -0.97 | 0.31 | -3.3 | -0.86 | 3.12 | 26.2 | 1.92 | 13.1 | -2.05
2 | COc1cc(Nc2nccc(Nc3ccc4c(C)n[nH]c4c3)n2)cc(OC)c1OC | 2.65 | -0.29 | 2.5 | 0.91 | 0.86 | 1.05 | 1.36 | 2.59 | 8.82 | 3.33 | 9.39 | 1.78 | 8 | 3.21 | 8.73 | 2.01 | 13.5 | 2.68 | 19.2 | 1.57
3 | CS(=O)(=O)CCNCc1ccc(-c2ccc3ncnc(Nc4ccc(OCc5ccccc5)c(C(F)(F)F)c4)c3c2)o1 | 10.9 | 7.37 | 2.23 | 4.99 | 3.73 | 8.97 | 10.7 | 2.72 | 4.11 | 3.87 | 4.16 | 2.86 | 3.74 | 2.98 | 2.19 | 2.1 | 3.92 | -0.02 | 4.64 | 0.21
4 | CCN(CC)S(=O)(=O)c1ccc(OC)c(Nc2ncc(-c3ccccc3)o2)c1 | 4.29 | 2.03 | 3.38 | 2.65 | 1.48 | 1.95 | -0.47 | 1.44 | 2.58 | -0.45 | 18.7 | -1.02 | 0.8 | -0.34 | 7.01 | 1.28 | 5.6 | 1.51 | 2.53 | 0.71
5 | CS(=O)(=O)CCNCc1coc(-c2ccc3ncnc(Nc4ccc(OCc5ccccc5)cc4)c3c2)c1 | 1.73 | -0.36 | 0.64 | 1.33 | 1.98 | 2.6 | 1.32 | 2.05 | 1.62 | 1.54 | 3.7 | 1.75 | 1.07 | 3.52 | 6.96 | 3.46 | 9.67 | 3.42 | 14.1 | -0.55
6 | CCn1c(-c2nonc2N)nc2c(C#CC(C)(C)O)nc(OC[C@H](N)c3ccccc3)cc21 | 4.82 | -2.25 | 1.52 | 0.63 | 2.99 | 1.45 | 2.95 | 2.28 | 27.3 | 4.68 | 35.4 | 1.25 | 18.4 | 17.7 | 82.1 | 1.77 | 2.97 | 3.54 | 2.92 | 1.39
7 | CCCN1CCC(c2ccc(Nc3nc(Nc4cc(F)ccc4C(N)=O)c4cc[nH]c4n3)c(OC)c2)CC1 | 50 | 1.99 | 8.21 | 1.84 | 3.23 | 5.33 | 11.9 | 9.11 | 50.1 | 12.2 | 66.6 | 7.27 | 42.6 | 21.7 | 78.7 | 5.57 | 10.7 | 3.26 | 7.76 | 7.99
